Source: PubChem
HSD17B inh – blocks hydroxysteroid 17-beta dehydrogenase activity; Potency, µM (series often up to 57.1 µM), without a hit: at the top dose activity change, negative = inhibition, actives largely listed as inhibitors; AID 893; 75,000 compounds, 7.6% hits; recombinant HSD17B10, NADH fluorescence kinetic; Q99714;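 note: the protocol describes HADH2 (HSD17B10) and not the HSD17B4 of the title; potency is the fitted concentration of half-maximal effect; % is set by controls: 0 for no effect and ±100 for the full control effect; nearly all actives have a fitted effect of over 70% in size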
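His-tagged E. coli-expressed HADH2 at 20 nM in 100 mM Tris-HCl pH 9.0 with 0.01 % Tween-20, preincubated 15 min with compound at room temperature. Reaction with 1 mM NAD+ and 90 uM beta-hydroxybutyryl coenzyme A; NADH fluorescence (360/450 nm) read kinetically over 4 min, last minus first point.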
AID923 – qHTS Assay for Allosteric/Competitive Inhibitors of Caspase-1: Spectroscopic Profiling in AFC Spectral Region; compound fluorescence, AFC spectral region (405/520 nm); Potency, µM (top dose mostly 57.5 µM), without a hit: at the highest dose fluorescence increase, hits mostly activators; 75,000 compounds, 1.1% hits; note: potency is the fitted concentration of half-maximal effect; 0% is about no effect
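Baseline compound fluorescence (AFC region, 405 nm ex/520 nm em) taken from the intercept of kinetic reads with 50 nM caspase-1 and 5 uM Ac-WEHD-AFC; normalized to an on-plate AFC standard curve; compounds titrated up to 57 uM.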
A350 fluor – compound fluoresces in the Alexa 350 spectral region; max dye-equivalent concentration, M; Compound autofluorescence, 340/450 nm, Alexa 350 dye-equivalents; hits give high values; 59,000 compounds, 11% hits; in the data active = max dye-equivalent concentration above about 10 nM; inconclusive = mostly about 1.1 nM to 9.6 nM
HADH2 inhib – HADH2 (human) dehydrogenase inhibition. AID 886. 73,000 compounds, 3.4% hits. Potency, µM (highest dose often 57.1 µM), for inactives: top-dose activity change, negative = inhibition, most hits filed as inhibitors. recombinant HADH2, NADH fluorescence, beta-hydroxybutyryl-CoA. Q99714; note: potency is the fitted concentration of half-maximal effect; % is set by controls: 0 for no effect and ±100 for the full control effect; nearly all actives have a fitted effect of over 60% in size
Target sequence (Q99714 whole entry, looked up, one chain of several): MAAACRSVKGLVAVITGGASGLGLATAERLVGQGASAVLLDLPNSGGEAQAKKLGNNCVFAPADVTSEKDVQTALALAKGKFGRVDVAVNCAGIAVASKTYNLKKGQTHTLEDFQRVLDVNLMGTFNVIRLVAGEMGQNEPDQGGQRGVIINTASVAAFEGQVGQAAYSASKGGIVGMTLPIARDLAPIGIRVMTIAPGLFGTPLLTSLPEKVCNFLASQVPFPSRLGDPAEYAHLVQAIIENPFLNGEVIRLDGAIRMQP
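E. coli-expressed His-tagged HADH2 tested at 20 nM in alkaline Tris buffer (pH 9.0); oxidation of 90 uM beta-hydroxybutyryl-CoA with 1 mM NAD+ tracked fluorimetrically for 4 min.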
4MU fluor – compound fluoresces in the 4-MU spectral region; AID 589; 59,000 compounds, 11% hits; max dye-equivalent concentration, M; compound autofluorescence, 340/450 nm, 4-MU equivalents; hits give high values; in the data active = max dye-equivalent concentration above about 10 nM; inconclusive = mostly about 1.1 nM to 9.6 nM
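Intrinsic fluorescence at 340/450 nm (ex/em) was read after 15 min at room temperature in pH 8.0, 100 mM Tris. Each compound concentration expressed as 4-MU-equivalent concentration from a six-point 4-MU standard series on each plate.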
CRE-bla Fsk – alters forskolin-stimulated CRE reporter signaling in CHO cells | 71,000 compounds, 2.5% hits | Potency, µM (series often up to 38.2 µM), for the others: at the highest dose activity change, negative = inhibition, hits mostly activators | CHO CRE-bla reporter (cAMP response element driving beta-lactamase), forskolin EC10, beta-lactamase ratio; active = well fitted activation curve with a large enough effect in the signal ratio, with a control signal flat, not every such curve was filed as active; inconclusive = small, poorly fitted or top-dose-only effect, or effect the other way, or a change in a side signal; the % refers to the signal ratio; note: potency is the fitted concentration of half-maximal effect; % of control where 0% means no effect
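qHTS titration format; CRE-bla CHO reporter; stimulus EC10 NKH 477, a water-soluble forskolin. Read: CCF4 460/530 nm ratio. Potency expressed as AC50 for activators or inhibitors.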
Active calls of the source: *; i = inactive; ? = inconclusive; · = not tested or not shown; [ ] = remark or other dose. This is a sample that favours compounds with a hit; in the whole collection about 14% have one here. Unless noted, calls come from the whole dose curve; as a rule, active = well fitted curve in the direction sought with a large enough effect; inconclusive = small, poorly fitted or top-dose-only effect, or another doubt; inactive = no such curve, though single readings can be large; an effect the other way counts as inactive or inconclusive.

SMILES	HSD17B inh	AID923	A350 fluor	HADH2 inhib	4MU fluor	CRE-bla Fsk
O=C(COC(=O)c1n[nH]c2ccccc12)NC(=O)NC1CCCCC1	?	-3%	i	-6%	i	-5%
CNc1nc(-c2ccc(Cl)cc2)cs1	7%	-1%	i	-13%	i	2%
CCN(CC)S(=O)(=O)c1ccc(NC2c3ncccc3C(=O)N2Cc2ccccc2)cc1 (stereo unspecified)	?	-3%	1.2e-08M*	?	1.2e-08M*	-22%
c1cncc(CNc2ncncc2-c2cccnc2)c1	0%	1%	i	4%	i	3%
N#C/C(=C\c1c(N2CCC(C(N)=O)CC2)nc2ccccn2c1=O)S(=O)(=O)c1ccccc1	·	·	1e-08M*	·	?	·
CCCCS(=O)(=O)c1sc2nc3c(cc2c1N)CCCC3	32µM*	3%	1.9e-08M*	-3%	2.1e-08M*	?
COc1ccc(NC(=O)c2cnc3sccn3c2=O)cc1	5%	-1%	7.8e-08M*	-18%	7.8e-08M*	17%
COc1ccc2c(c1)c1nnc(SCC(=O)N3C(C)CCCC3C)nc1n2C (stereo unspecified)	-1%	-1%	i	8%	i	0.79µM*
O=C1OC(c2ccc(O)c(-c3ccccc3)c2)(c2ccc(O)c(-c3ccccc3)c2)c2c(Cl)c(Cl)c(Cl)c(Cl)c21	8%[11.4 µM]	0%[11.5 µM]	i	7%[11.4 µM]	i	6%[7.6 µM]
CCOC(=O)c1sc(NC(=O)c2cccs2)cc1C	32µM*	17%	4.3e-07M*	32µM*	4e-07M*	?
CCOc1ccccc1-c1nc(-c2cc3ccc(C)cc3[nH]c2=O)no1	4µM*	1%	8.1e-08M*	20%	9.6e-08M*	2%
FC(F)(F)c1ccccc1-c1nc(Nc2ccncc2)c2ccccc2n1	32µM*	0%	i	-13%	i	?
CCCn1c2c(c(O)c(C(=O)NC)c1=O)CCCC2	-12%	-1%	i	3%	i	?
COc1ccc(Cn2c(=O)[nH]c3cc(C(=O)NCCCN4CCCC4)ccc3c2=O)cc1	32µM*	1%	3.6e-08M*	?	3.9e-08M*	-6%
C=CCSC1=N/C(=C\c2ccc3c(c2)OCO3)C(=O)S1	-12%	10%	·	-22%	·	-1%
COc1ccc2c(c1)c1nnc(SC)nc1n2C	8%	0%	i	?	i	2.5µM*
O=C(CSc1ccc2nnc(-c3cccs3)n2n1)N1CCOCC1	7%	1%	·	-28%	·	?
CN(N=O)C(=O)N[C@H]1C(O)OC(CO)[C@@H](O)[C@H]1O (stereo partly specified)	-25%	0%	·	2%	·	?
CCn1c(SCC(=O)c2ccc3c(c2)OCCO3)nnc1C(C)C	-4%	0%	1e-08M*	?	?	-8%
O=C1C2C3c4ccccc4C(c4ccccc43)C2C(=O)N1Cc1ccco1 (stereo unspecified)	-7%	1%	·	-24%[11.4 µM]	·	-7%[7.6 µM]
CCCCC(=O)Nc1cccc(NC(=O)c2ccc(Br)o2)c1	-23%	0%	i	-3%	i	-10%
COc1cc(-c2nc3ccccn3c2NCC2CCCO2)ccc1O (stereo unspecified)	25µM*	14%	2e-07M*	24%	2.1e-07M*	18%
CCN(CC)CCCn1c(=S)[nH]c2ccc(Cl)cc2c1=O	-4%	-1%	2.1e-08M*	-24%	1.6e-08M*	?
CCN1C(=O)[C@H]2[C@H]3[C@H](O)[C@H](O)C/C(=N/O[C@@H]4O[C@H](COC(C)=O)[C@@H](OC(C)=O)[C@H](OC(C)=O)[C@H]4OC(C)=O)[C@@H]3CC[C@@H]2C1=O	-1%[11.4 µM]	-2%[11.5 µM]	·	-2%[11.4 µM]	·	·
N#Cc1nc(-c2ccc(Cl)cc2)oc1NCc1cccc2c1OCO2	32µM*	1%	i	-27%	i	?
SMILES	HSD17B inh	AID923	A350 fluor	HADH2 inhib	4MU fluor	CRE-bla Fsk
CCN1CCN(c2nc3c(C)cccn3c(=O)c2/C=C(\C#N)S(=O)(=O)c2ccc(C)cc2)CC1	·	·	2.7e-08M*	·	2.3e-08M*	·
CCOC(=O)CSc1nc2c(sc3ccccc32)c(=O)n1CCCN1CCOCC1	?	0%	2e-08M*	-20%	2.3e-08M*	?
COC(=O)[C@@]1(Cc2ccccc2)[C@H]2c3cc(C(=O)N4CCCC4)n(Cc4cccc5ccccc45)c3C[C@H]2CN1C(=O)c1ccccc1	3%	2%	·	0%	·	2%
COC(=O)CSc1nc2sc3c(c2c(=O)n1-c1ccccc1)CCN(C)C3	?	15%	5e-08M*	-16%	4.8e-08M*	?
O=C(Nc1ccccc1N1CCCC1)c1ccco1	1%	1%	i	-11%	i	-3%
CC(=O)Nc1c(C(=O)c2ccccc2)oc2ccccc12	-1%	1%	1.7e-08M*	4%	1.7e-08M*	?
CN1CCc2cc(Cl)c(O)cc2[C@@H](c2ccccc2)C1	-18%	4%	·	?	·	?
COC(=O)[C@]1(C)CCC[C@]2(C)c3ccc(C(C)C)cc3C(=O)CC12 (stereo partly specified)	-6%	-2%	·	·	·	·
CCOc1ccc(N2CCCn3c2nc2c3c(=O)n(CCc3ccccc3)c(=O)n2C)cc1	-11%	-1%	1.5e-08M*	3%	1.6e-08M*	2%
Cc1nn2c(N3CCN(C(=O)c4ccco4)CC3)cc(C(C)(C)C)nc2c1-c1ccccc1	11%	1%	8.4e-08M*	?	7.6e-08M*	7%
CCC(=O)Nc1c(C(=O)Nc2cccc(OC)c2)oc2ccccc12	43%	1%	i	?	i	15%
N[C@H](CCC(=O)NCS(=O)(=O)O)C(=O)O	3%	-2%	?	?	?	-2%
N[C@H](CS(=O)O)C(=O)O	·	·	i	8%	i	-2%
COC(=O)C/C=C\[C@H](C)[C@@H](OCc1ccccc1Br)C(C)C	4%[11.4 µM]	-2%[11.5 µM]	·	-6%[11.4 µM]	·	·
O=C1c2ccccc2NC2CCCCC12 (stereo unspecified)	-9%	0%	i	7%	i	?
Cc1cccc(C(=O)N2CCC(n3nnc4cc(F)ccc43)CC2)c1	-2%	1%	i	11%	i	4%
CC[C@@]1([N+](=O)[O-])C[C@H]2C=C[C@@H]1C2	1%[11.4 µM]	-1%[11.5 µM]	i	9%[11.4 µM]	i	4%[7.6 µM]
COc1nc2ccccc2cc1-c1noc(-c2cccnc2)n1	-16%	1%	4.3e-08M*	8%	3.7e-08M*	?
C/C=C\C1=C(CO)C(=O)C2O[C@]2(CC=C(C)C)C1=O (stereo partly specified)	-14%[11.4 µM]	1%[11.5 µM]	·	?	·	·
CSc1nnc2c3ccccc3n(Cc3ccccc3)c2n1	-5%	0%	?	1%	?	?
CCC(C)[C@@H](NC(=O)OC(C)(C)C)c1nnc(S(=O)(=O)Cc2cccc(C)c2)o1 (stereo partly specified)	-5%	1%	i	2.5µM*	i	?
